From PubChem BioAssay (EPA / NIEHS)
Activity calls are given as the source filed them. Rule for the calls: active = hit-call score of the fitted dose curve at least 0.9, where 1 is the maximum; inactive = score below 0.9.

assay: CEETOX_H295R_PROG: CeeTox H295R High-throughput Steroidogenesis Assay for Progesterone (PROG) (AID 2283442); conditions: actives raise or lower the signal;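 for AC50: human H295R adrenal cells primed with 10 µM forskolin before dosing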
Experimental: CEETOX_H295R is a cell-based, multiplexed-readout assay that uses H295R, a human adrenal gland cell line, with measurements taken at 48 hours after chemical dosing in a 96-well plate.CEETOX_H295R_PROG is one of 23 assay component(s) measured or calculated from the CEETOX_H295R assay. It is designed to make measurements of hormone induction, a form of inducible reporter, as detected with absorbance signals by HPLC-MS-MS technology.Data from the assay component CEETOX_H295R_PROG was analyzed into 1 assay endpoint. This assay endpoint, CEETOX_H295R_PROG, was analyzed with bidirectional fitting relative to DMSO as the negative control and baseline of activity. Using a type of inducible reporter, gain or loss-of-signal activity using HPLC-MS-MS was used to understand synthesis of Progesterone in H295R cell line at 48hr of chemical exposure. To generalize the intended target to other relatable targets, this assay endpoint is annotated to the steroid hormone intended target family, where the subfamily is progestagens.
Cell culture and media preparation procedures were conducted in accordance with OECD Test No. 456 guidelines, with minor modifications. H295R cells (ATCC CRL-2128) were expanded for 5 passages and frozen in batches in liquid nitrogen. Prior to the steroidogenesis assay, H295R cells were thawed and passed at least 4 times. The maximum passage was 10. Cells were maintained in a 1:1 mixture of DMEM/F12 supplemented with 5ml/L ITS+ Premix (BD Bioscience) and 12.5 ml/L Nu-Serum (BD Bioscience). After seeding cells into 96-well plates at 50-60% confluency, cells were allowed to adhere overnight. Prior to chemical testing, culture medium was replaced with 175 uL medium containing 10 uM forskolin to stimulate steroidogenesis for 48 hours. Following prestimulation, forskolin medium was replaced with medium containing test chemical solubilized in DMSO (ensuring a final concentration of 0.1% DMSO). Test chemicals were incubated for 48 hours, then the medium was removed and split into 2 vials containing approximately 75uL each, and stored at -80 C prior to hormone analysis. For steroid quantification, media samples were shipped to OpAns, LLC (Durham, NC) on dry ice, and samples were thawed to room temperature prior to liquid-liquid extraction. Steroid hormones were extracted from media samples using methyl tertbutyl ether (MTBE). An extra derivatization with dansyl chloride was included for estrogen (estrone and estradiol) detection only. Steroid hormones were separated by HPLC, eluted using a reverse phase C18 gradient with electrospray positive ionization, followed by quantification by tandem mass spectrometry (MS/MS). Data were acquired on a MassHunter Workstation Acquisition version B03.01 (Agilent Technologies, Inc.) and processed using MassHunter Quantitative Analysis for QQQ. Accuracy was determined for each hormone analyte from 3 standards to determine upper and lower limits of quantification (ULOQ and LLOQ, respectively) using a 7-point standard curve. Precision and accuracy of the extraction and quantification methods were calculated as the percent relative standard deviation (%RSD) of the spiked standards and percent spiked standard recovered, respectively. The goal was to achieve 100% accuracy (i.e., recover all spiked-in standard at quantification with minimal loss during run time) and good precision (i.e., have %RSD <15% to ensure reproducibility). Test medium was removed following chemical exposure, and cell viability was evaluated in the same wells by MTT. MTT procedures were as follows: after removal of test medium, 500 uL of 0.5 mg/ml of 3-[4,5-dimethylthiazol-2-y]2,5-diphenyltetrazoliumbromide solution was added to the cells. Following a 4-hour incubation at 37 C and 5% CO2 to allow formazan-crystal formation, the MTT solution was removed and blue formazan salt crystals were solubilized using 500uL anhydrous isopropanol with shaking for 20 minutes. Absorbance was read at 570 and 650nm using a Packard Fusion microplate reader. […]

SMILES	AC50	outcome
CC(C)(C)c1ccc(O)c(O)c1	32.3 µM (active)	–
Cc1cccc2c1ccc1ccccc12	–	inactive
Oc1cc2ccccc2cc1O	–	inactive
C[C@]12CC[C@@H]3c4ccc(O)cc4CC[C@H]3[C@@H]1C[C@@H](O)[C@@H]2O	–	inactive
CCCCCc1ccc(O)cc1	–	inactive
CCCCCC(C)OC(=O)COc1ccc(Cl)c2cccnc12 (stereo not drawn)	–	inactive
COc1cc([N+](=O)[O-])ccc1N	24.2 µM (active)	–
Clc1ccc(Nc2nnc(Cc3ccncc3)c3ccccc23)cc1	–	inactive
O=C(NCc1ncc(C(F)(F)F)cc1Cl)c1c(Cl)cccc1Cl	7.48 µM (active)	–
c1cc[nH]c1	–	inactive
CC(C)CCOCCC(C)C	–	inactive
CC(C)(c1ccc(Oc2ccc(N)cc2)cc1)c1ccc(Oc2ccc(N)cc2)cc1	0.134 µM (active)	–
COc1cccc(O)c1	–	inactive
